Hits are enriched below; roughly 14% of the tested compounds scored in any of these assays.
Pf growth 96h – Primary qHTS for delayed death inhibitors of the malarial parasite plastid, 96 hour incubation | P. falciparum luciferase reporter growth, 96 h | Potency, µM (top dose mostly 28.7 µM), for inactives: top-dose activity change, negative = inhibition, actives largely listed as inhibitors | actives 6.9% (n = 320,000); also: potency is read from the fitted curve at half-maximal effect
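Compounds incubated with erythrocytes infected by luciferase-expressing P. falciparum (2% hematocrit, 0.05% parasitemia final) for 96 hours, 37 C in 5% CO2. Growth inhibition scored as decreased luciferase luminescence.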
Pf growth 48h – Primary qHTS for delayed death inhibitors of the malarial parasite plastid, 48 hour incubation | P. falciparum luciferase growth in erythrocytes, 48 h | Potency, µM (top dose mostly 28.7 µM), inactives show at the highest dose activity change, negative = inhibition, hits mostly inhibitors | actives 5.9% (n = 310,000) | AID 504832, 2011; also: potency is read from the fitted curve at half-maximal effect
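Luciferase-expressing P. falciparum in infected erythrocytes (2% hematocrit, 0.1% parasitemia final) in RPMI 1640/0.5% Albumax were exposed to compound for 48 hours at 37 C, 5% CO2; growth read as luminescence.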
Sm TGR inh – qHTS Assay for the Inhibitors of Schistosoma Mansoni Peroxiredoxins. Schistosoma mansoni thioredoxin glutathione reductase (TGR), Q962Y6. actives 3% (n = 360,000). purified TGR, DTNB reduction, TNB absorbance 405 nm. AID 485364, 2010. Potency, µM (highest dose often 114 µM), inactives show at the top dose activity change, negative = inhibition, most hits filed as inhibitors; also: potency is read from the fitted curve at half-maximal effect; nearly all actives have a fitted effect of over 60% in size
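Kinetic colorimetric format: TGR-catalysed, NADPH-driven DTNB reduction monitored via TNB absorbance. Enzyme dispensed at 20 nM; compound exposure 15 min at room temperature before reaction start.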
Giardia FBPA inh – qHTS Assay for Inhibitors of Fructose-1,6-bisphosphate Aldolase from Giardia Lamblia; A8B2U2; purified Giardia FBPA; Potency, µM (top dose mostly 59.6 µM), without a hit: top-dose activity, negative = inhibition, most hits filed as inhibitors; actives 0.71% (n = 290,000); AID 2451, 2010; also: potency is read from the fitted curve at half-maximal effect; nearly all actives have a fitted effect of over 55% in size
Target sequence (A8B2U2 whole entry, looked up): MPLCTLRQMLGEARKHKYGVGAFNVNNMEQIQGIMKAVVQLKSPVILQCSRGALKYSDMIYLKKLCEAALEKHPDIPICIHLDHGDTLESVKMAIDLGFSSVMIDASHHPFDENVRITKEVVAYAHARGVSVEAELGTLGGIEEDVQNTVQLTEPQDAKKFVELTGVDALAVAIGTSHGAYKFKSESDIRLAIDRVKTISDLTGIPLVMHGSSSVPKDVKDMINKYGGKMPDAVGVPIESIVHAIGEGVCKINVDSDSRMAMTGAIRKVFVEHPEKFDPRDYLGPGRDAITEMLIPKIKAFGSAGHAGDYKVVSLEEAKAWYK
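40 nM FBPA preincubated 10 min at RT with compound (up to 57.5 uM final), then substrate plus GAPDH/TPI/NAD/arsenate coupling and diaphorase/resazurin added. Fluorescence read after 20 min at RT, 525/598 nm.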
HCMV inh – qHTS Assay for inhibitors of the human cytomegalovirus (HCMV). HFF cells, HCMV-luciferase reporter, 72 h; stronger effect = lower value. activity change, negative = inhibition, % at 57.5 µM. actives 4.5% (n = 410,000). AID 1259415, 2018; in the data active = activity change below about -60%; inconclusive = no clear call, values can overlap the other calls; inactive = above about -39%
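After 16 h attachment at 37C, HFF cells received test compound and HCMV-luciferase (1 PFU/cell); reporter luminescence read 72 h later, data normalized against buffer-only and known inhibitor Salinomycin.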
Active calls of the source: *; [ ] = remark or other dose. Unless noted, calls follow the shape of the dose curve; as a rule, active = well fitted curve in the direction sought with a large enough effect; inconclusive = small, poorly fitted or top-dose-only effect, or another doubt; inactive = no such curve, though single readings can be large; an effect the other way counts as inactive or inconclusive. % is scaled to controls: 0 for no effect and ±100 for the full control effect.

Results for CCN(Cc1ccccc1)C(=O)Nc1ccc2c(c1)N(C)C(=O)c1ccccc1S2 ?
Sm TGR inh: -12.9%; HCMV inh: -5.3

Results for Cc1c(NS(=O)(=O)c2ccc3nc(COc4ccccc4Cl)[nH]c3c2)c(=O)n(-c2ccccc2)n1C ?
Pf growth 96h: inconclusive; Pf growth 48h: inconclusive; Sm TGR inh: 7.3%; Giardia FBPA inh: 0.1%; HCMV inh: -24.0

Results for CO/N=C/NC(=O)NOCc1c(Cl)cccc1Cl ?
Pf growth 96h: -5.8%; Pf growth 48h: 2.0%; Sm TGR inh: 5.0%; Giardia FBPA inh: -0.6%; HCMV inh: -104.0*

How did C#CCOc1ccc(/C=C2\SC(=S)N(Cc3cccnc3)C2=O)cc1 do in these assays?
Pf growth 96h: 24.6%; Pf growth 48h: inconclusive; Sm TGR inh: -4.9%; Giardia FBPA inh: 8.0%; HCMV inh: -73.2*

Results for CCN(c1ccccc1)S(=O)(=O)c1ccc(C(=O)Nc2ncccc2C)cc1 ?
Pf growth 96h: -0.8%; Pf growth 48h: inconclusive; Sm TGR inh: 4.8%; HCMV inh: -15.7

Results for CC1CCCCN1Cc1c(O)ccc2c(=O)c(-c3nc4ccccc4s3)coc12 (centres undefined) ?
Pf growth 96h: 10.4µM*; Pf growth 48h: 2.08µM*; Sm TGR inh: 0.3%; Giardia FBPA inh: -0.8%; HCMV inh: 3.6

How did CC(NC(=O)CCc1ccccc1)c1cc2c(cc1Cl)OCCO2 (centres undefined) do in these assays?
Pf growth 96h: -10.1%; Pf growth 48h: 11.4%; Sm TGR inh: 8.7%; Giardia FBPA inh: 2.9%; HCMV inh: inconclusive

How did CCOc1ccc(OCC)c(NC(=O)CN2CCN(c3ccc(C)cc3C)CC2)c1 do in these assays?
Pf growth 96h: -7.9%; Pf growth 48h: 8.28µM*; Sm TGR inh: 7.3%; Giardia FBPA inh: -0.1%; HCMV inh: 15.7

Results for COc1cc([N+](=O)[O-])ccc1NC(=O)N1CCCCCC1 ?
Pf growth 96h: -7.4%; Pf growth 48h: inconclusive; Sm TGR inh: 31.6µM*; HCMV inh: inconclusive

What do the screens show for `CCCN1C(C(=O)c2ccccc2)=C(OC(=O)C(C)(C)C)c2ccccc2S1(=O)=O`?
Sm TGR inh: 1.7%; HCMV inh: -89.5*

How did CN1/C(=C\C(=O)c2ccco2)c2ccccc2CC1(C)C do in these assays?
Pf growth 96h: 9.28µM*; Pf growth 48h: -0.2%; Sm TGR inh: 0.0%; Giardia FBPA inh: -19.7%; HCMV inh: 1.6

What do the screens show for `CCOC(=O)c1ccc(NC(=O)c2cn(-c3ccccc3)nc2-c2ccncc2)cc1`?
Pf growth 96h: 0.0%; Pf growth 48h: 4.15µM*; Sm TGR inh: 0.6%; Giardia FBPA inh: -1.6%; HCMV inh: -5.8

What do the screens show for `CCCC(=O)N1CCC1(C)C(=O)NS(=O)(=O)c1cccc(C)c1` (centres undefined)?
HCMV inh: 2.5

Results for CCCCCCCCN1C(=O)[C@H](CC(=O)NCCCC)C[C@@]2(C(=O)OC)CCCCC=C12 ?
HCMV inh: 27.2

Results for COCC(=O)N(c1c(C)cccc1C)C(C)C(=O)OC (centres undefined) ?
Pf growth 96h: -17.6%; Pf growth 48h: -1.6%

How did CCN(CCCNC(=O)c1cc2c(-c3cccc(OC)c3)nn(C)c2s1)Cc1ccccc1 do in these assays?
Pf growth 96h: 9.2%; Pf growth 48h: 2.33µM*; Sm TGR inh: 5.0%; Giardia FBPA inh: 4.1%; HCMV inh: -1.7

How did Cc1cc(C(=O)N2CCC2(C)C(=O)O)nn1C(C)(C)C (centres undefined) do in these assays?
HCMV inh: 19.3

Results for COC(=O)CCCC(=O)N1CCOCCN(C(=O)CCCC(=O)OC)CCOCC1 ?
Pf growth 96h: -12.5%; Pf growth 48h: -4.4%; Sm TGR inh: -12.3%; Giardia FBPA inh: 10.7%; HCMV inh: -101.4*

Results for Cc1cc(C)cc(NC(=O)C(=O)NCC(c2cccnc2)N2CCN(c3ccccc3)CC2)c1 (centres undefined) ?
Sm TGR inh: 5.9%; HCMV inh: -1.3

Results for COc1ccc(CC(=O)NCc2ccco2)cc1OC ?
Pf growth 48h: -2.5%; Sm TGR inh: inconclusive; Giardia FBPA inh: -9.4%; HCMV inh: 17.2

Results for COc1ccc(-c2csc(NC(=O)C3CCCCN3S(=O)(=O)c3ccccc3)n2)cc1 (centres undefined) ?
Pf growth 96h: 7.38µM*; Pf growth 48h: inconclusive; Sm TGR inh: 3.7%; Giardia FBPA inh: -2.5%; HCMV inh: -67.6*

What do the screens show for `O=C(Nc1cccc(F)c1)N1CC2(CCN(C(=O)c3cc(C(F)(F)F)cc(C(F)(F)F)c3)CC2)C1`?
Giardia FBPA inh: -0.4%

How did COc1cc(C(CCN2CCCC(C)C2)c2c(OC)cc(OC)c3c(C)cc(=O)oc23)cc(OC)c1OC (centres undefined) do in these assays?
Giardia FBPA inh: -5.6%

Results for COCCNc1nc2cc(-c3ccsc3)sc2c(=O)n1C ?
HCMV inh: 45.4

How did CCn1c(=O)c2cc(C(=O)NC3CCC(C)CC3)sc2c2ccccc21 (centres undefined) do in these assays?
Sm TGR inh: 5.9%; HCMV inh: -66.7*

What do the screens show for `CCOC(=O)[C@]12CCC=C1N(Cc1cccc3ccccc13)C(=O)[C@H](CC(=O)N1CCN(C(=O)C3CC3)CC1)C2`?
HCMV inh: 2.9

Results for Cc1ccc(Cn2c(CN(C)Cc3ccccc3)nc3c2c(=O)n(C)c(=O)n3C)cc1 ?
Pf growth 48h: inconclusive; Sm TGR inh: 0.0%; Giardia FBPA inh: 1.1%; HCMV inh: 76.3

What do the screens show for `COc1ccc(C(=O)C(=O)N2CCC(c3ccccc3)CC2)cn1`?
HCMV inh: 2.5

What do the screens show for `COc1cccc(-n2c(SCC(=O)Nc3nc4ccccc4s3)nc3ccccc3c2=O)c1`?
Pf growth 96h: inconclusive; Pf growth 48h: inconclusive; Sm TGR inh: -3.0%; Giardia FBPA inh: -6.4%; HCMV inh: 0.4

How did COC(=O)CCCC1=CC2=C(c3ccccc3)C(=O)C(C)(OC(=O)C3CCCC3)C(=O)C2=CN1CCc1c[nH]c2ccccc12 (centres undefined) do in these assays?
Pf growth 96h: inconclusive; Pf growth 48h: inconclusive; Sm TGR inh: 8.91µM*; Giardia FBPA inh: inconclusive; HCMV inh: 2.8

Results for CC(=O)Nc1ccc(OCC(=O)Nc2ccc(Cl)c(S(=O)(=O)N3CCOCC3)c2)cc1 ?
HCMV inh: -71.2*

Screens: PubChem BioAssay, National Center for Advancing Translational Sciences (NCATS)
